Data from publication PMC7862700, “An all-to-all approach to the identification of sequence-specific readers for epigenetic DNA modifications on cytosine”.

Legend:
Experiment in all cases: DAPPL (digital affinity profiling via proximity ligation, sequencing); 10 mM Tris-HCl pH 7.5, 50 mM NaCl, 1 mM DTT, 4% glycerol, room temperature, 30 min; GST-TFs on glutathione beads, 16-mer random dsDNA library, 0.1% formaldehyde crosslink after washing; high values mean tight binding
FEV = target: T1, FEV (Homo sapiens, UniProt Q99581 1-238); conditions: protein: recombinant; tags: N-terminal GST; dsDNA, one strand shown
T1 sequence: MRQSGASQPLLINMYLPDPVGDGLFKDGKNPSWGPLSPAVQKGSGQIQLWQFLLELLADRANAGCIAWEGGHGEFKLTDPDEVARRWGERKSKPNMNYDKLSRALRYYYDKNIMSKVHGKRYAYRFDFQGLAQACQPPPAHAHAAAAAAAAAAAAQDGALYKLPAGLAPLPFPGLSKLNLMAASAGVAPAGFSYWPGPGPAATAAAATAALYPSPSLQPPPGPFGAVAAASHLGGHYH
Summary of the method: (§1)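 A tag-only sample was pooled with DNA-barcoded human transcription factors that had been expressed in yeast as GST fusions and captured on glutathione beads. The pools were incubated for 30 min at room temperature with 200 nmole of a random double-stranded 16-mer DNA library in Tris/NaCl/DTT/glycerol buffer, then washed, crosslinked with 0.1% formaldehyde, proximity-ligated (BsaI/T4 ligase, 1 h, 37 °C), PCR-amplified and sequenced on an Illumina NextSeq500. Binding signal is each hexamer's read frequency for a factor divided by its frequency for the tag-only sample.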

ETV5 = ETV5 (Homo sapiens, UniProt P41161 1-510); conditions: protein: recombinant; tags: N-terminal GST; dsDNA, one strand shown
ETV5, sequence (P41161 whole entry): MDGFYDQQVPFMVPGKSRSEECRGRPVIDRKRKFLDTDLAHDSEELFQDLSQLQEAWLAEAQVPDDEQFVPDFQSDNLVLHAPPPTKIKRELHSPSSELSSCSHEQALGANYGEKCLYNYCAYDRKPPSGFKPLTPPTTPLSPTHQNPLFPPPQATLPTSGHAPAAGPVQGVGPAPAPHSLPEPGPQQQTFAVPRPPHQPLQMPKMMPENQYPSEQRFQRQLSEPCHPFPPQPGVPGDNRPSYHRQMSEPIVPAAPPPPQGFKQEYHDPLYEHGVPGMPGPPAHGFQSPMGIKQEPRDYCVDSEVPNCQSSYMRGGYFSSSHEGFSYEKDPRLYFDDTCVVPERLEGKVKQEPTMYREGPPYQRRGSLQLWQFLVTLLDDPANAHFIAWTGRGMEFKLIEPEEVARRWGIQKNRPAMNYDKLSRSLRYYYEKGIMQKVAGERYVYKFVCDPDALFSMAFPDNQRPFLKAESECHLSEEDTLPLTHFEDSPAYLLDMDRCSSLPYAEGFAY
Summary of the method: as §1

HSF1 = HSF1 (Homo sapiens, UniProt Q00613 1-529); conditions: protein: recombinant; tags: N-terminal GST; chain copies: 3; dsDNA, one strand shown
HSF1, sequence (Q00613 whole entry): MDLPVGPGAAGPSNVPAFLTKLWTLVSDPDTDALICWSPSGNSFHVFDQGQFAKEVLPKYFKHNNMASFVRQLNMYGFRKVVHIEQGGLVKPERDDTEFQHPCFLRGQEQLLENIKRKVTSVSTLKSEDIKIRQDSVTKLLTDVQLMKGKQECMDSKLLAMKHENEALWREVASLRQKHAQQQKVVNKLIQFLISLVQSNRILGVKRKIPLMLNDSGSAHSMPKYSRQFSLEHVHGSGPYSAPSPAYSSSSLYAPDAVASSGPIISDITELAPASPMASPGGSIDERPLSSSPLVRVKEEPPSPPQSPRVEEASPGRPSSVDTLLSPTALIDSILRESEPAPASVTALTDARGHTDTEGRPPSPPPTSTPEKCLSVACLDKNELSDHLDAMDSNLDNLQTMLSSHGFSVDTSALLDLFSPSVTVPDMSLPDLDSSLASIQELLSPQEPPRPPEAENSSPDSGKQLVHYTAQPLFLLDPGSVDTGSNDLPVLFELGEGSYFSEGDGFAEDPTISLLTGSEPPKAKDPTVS
Summary of the method: as §1

SPIC = target: T2, SPIC (Homo sapiens, UniProt Q8N5J4 1-248); conditions: protein: recombinant; tags: N-terminal GST; dsDNA, one strand shown
T2 sequence: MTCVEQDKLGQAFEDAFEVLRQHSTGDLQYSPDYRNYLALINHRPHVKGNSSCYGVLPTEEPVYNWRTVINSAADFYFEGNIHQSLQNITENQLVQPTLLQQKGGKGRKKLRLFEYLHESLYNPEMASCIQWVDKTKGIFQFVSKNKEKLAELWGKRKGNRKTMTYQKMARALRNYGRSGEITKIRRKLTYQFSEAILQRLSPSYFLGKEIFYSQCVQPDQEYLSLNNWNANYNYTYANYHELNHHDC
Summary of the method: as §1

ELF4 = ELF4 (Homo sapiens, UniProt Q99607 1-663); conditions: protein: recombinant; tags: N-terminal GST; dsDNA, one strand shown
ELF4, sequence (Q99607 whole entry): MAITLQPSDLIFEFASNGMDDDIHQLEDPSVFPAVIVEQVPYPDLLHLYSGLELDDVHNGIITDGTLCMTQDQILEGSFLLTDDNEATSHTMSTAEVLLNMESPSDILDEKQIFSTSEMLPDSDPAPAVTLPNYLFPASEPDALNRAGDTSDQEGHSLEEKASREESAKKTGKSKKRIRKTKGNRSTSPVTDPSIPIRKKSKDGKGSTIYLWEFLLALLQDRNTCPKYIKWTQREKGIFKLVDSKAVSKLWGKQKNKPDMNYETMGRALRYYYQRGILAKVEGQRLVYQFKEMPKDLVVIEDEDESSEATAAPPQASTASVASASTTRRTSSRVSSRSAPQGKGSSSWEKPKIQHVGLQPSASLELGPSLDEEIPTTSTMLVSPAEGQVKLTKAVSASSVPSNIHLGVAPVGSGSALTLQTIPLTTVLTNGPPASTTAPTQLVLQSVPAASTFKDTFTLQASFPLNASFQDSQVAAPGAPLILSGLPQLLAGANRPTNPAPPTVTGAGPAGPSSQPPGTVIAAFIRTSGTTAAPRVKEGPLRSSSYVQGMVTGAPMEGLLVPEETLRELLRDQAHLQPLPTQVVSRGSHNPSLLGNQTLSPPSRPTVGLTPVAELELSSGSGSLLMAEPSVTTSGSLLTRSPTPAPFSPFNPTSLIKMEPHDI
Summary of the method: as §1

ELK4 = target: T3, ELK4 (Homo sapiens, UniProt P28324-2 1-405); conditions: protein: recombinant; tags: N-terminal GST; dsDNA, one strand shown
T3 sequence: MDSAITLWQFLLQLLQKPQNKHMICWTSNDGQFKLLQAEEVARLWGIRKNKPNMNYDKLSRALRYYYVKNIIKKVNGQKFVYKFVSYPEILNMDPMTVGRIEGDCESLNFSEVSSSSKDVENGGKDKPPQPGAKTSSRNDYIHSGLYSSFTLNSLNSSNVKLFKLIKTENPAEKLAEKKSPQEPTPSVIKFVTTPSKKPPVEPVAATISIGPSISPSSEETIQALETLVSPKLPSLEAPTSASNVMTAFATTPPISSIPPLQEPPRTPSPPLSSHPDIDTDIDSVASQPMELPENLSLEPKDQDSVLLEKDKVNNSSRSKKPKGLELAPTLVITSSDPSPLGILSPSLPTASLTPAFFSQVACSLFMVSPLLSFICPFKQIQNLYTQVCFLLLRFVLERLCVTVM
Summary of the method: as §1

ETV2 = target: T4, ETV2 (Homo sapiens, UniProt O00321 1-342); conditions: protein: recombinant; tags: N-terminal GST; dsDNA, one strand shown
T4 sequence: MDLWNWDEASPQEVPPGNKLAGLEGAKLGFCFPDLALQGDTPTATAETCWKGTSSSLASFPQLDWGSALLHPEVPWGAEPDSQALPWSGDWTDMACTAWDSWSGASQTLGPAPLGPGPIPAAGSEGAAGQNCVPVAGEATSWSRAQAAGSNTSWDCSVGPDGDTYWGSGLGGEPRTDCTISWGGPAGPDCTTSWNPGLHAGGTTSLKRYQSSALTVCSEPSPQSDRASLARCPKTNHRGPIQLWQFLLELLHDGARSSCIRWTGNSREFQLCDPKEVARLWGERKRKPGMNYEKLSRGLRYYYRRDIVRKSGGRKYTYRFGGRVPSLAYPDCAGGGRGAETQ
Summary of the method: as §1

ELF3 = target: T5, ELF3 (Homo sapiens, UniProt P78545 1-371); conditions: protein: recombinant; tags: N-terminal GST; dsDNA, one strand shown
T5 sequence: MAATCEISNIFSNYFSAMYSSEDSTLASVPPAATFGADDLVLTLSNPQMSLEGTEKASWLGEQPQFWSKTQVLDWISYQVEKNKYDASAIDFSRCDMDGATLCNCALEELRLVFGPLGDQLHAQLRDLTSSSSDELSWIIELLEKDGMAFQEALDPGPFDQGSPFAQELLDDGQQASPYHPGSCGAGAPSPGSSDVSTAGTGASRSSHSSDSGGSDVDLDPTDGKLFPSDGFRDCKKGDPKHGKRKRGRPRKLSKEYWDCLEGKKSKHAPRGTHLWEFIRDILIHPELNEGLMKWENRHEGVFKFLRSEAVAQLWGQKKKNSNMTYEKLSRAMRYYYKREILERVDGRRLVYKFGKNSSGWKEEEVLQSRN
Summary of the method: as §1

CRX = CRX (Homo sapiens, UniProt O43186 1-299); conditions: protein: recombinant; tags: N-terminal GST; dsDNA, one strand shown
CRX, sequence (O43186 whole entry): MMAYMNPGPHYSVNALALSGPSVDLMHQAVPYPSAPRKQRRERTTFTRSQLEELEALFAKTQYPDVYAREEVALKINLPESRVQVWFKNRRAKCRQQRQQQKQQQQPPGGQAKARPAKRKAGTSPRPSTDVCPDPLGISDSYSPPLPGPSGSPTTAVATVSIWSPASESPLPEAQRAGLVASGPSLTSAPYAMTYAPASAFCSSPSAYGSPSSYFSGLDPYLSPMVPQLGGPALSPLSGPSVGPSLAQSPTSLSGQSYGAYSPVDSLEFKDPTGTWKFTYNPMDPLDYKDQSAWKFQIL
Summary of the method: as §1

**Q.** Which results are given for CCGAAA?
**A.** binding signal (FEV): 1.17 fold enrichment (6-mer frequency, TF over GST control); binding signal (ETV5): 1.25 fold enrichment (6-mer frequency, TF over GST control); binding signal (HSF1): 1.73 fold enrichment (6-mer frequency, TF over GST control); binding signal (SPIC): 1.31 fold enrichment (6-mer frequency, TF over GST control); binding signal (ELF4): 1.2 fold enrichment (6-mer frequency, TF over GST control); binding signal (ELK4): 1.14 fold enrichment (6-mer frequency, TF over GST control); binding signal (ETV2): 1.27 fold enrichment (6-mer frequency, TF over GST control); binding signal (ELF3): 1.17 fold enrichment (6-mer frequency, TF over GST control); binding signal (CRX): 1.28 fold enrichment (6-mer frequency, TF over GST control)
